This passage reports Potency results from PubChem BioAssay (NCATS).

SMILES strings stand for the structures. Inconclusive results are not listed. Calls of active or inactive are those of the source. The call rests on the fitted dose curve; in most records, active means well fitted cell-killing curve with a large enough effect; inconclusive means small, poorly fitted or top-dose-only effect, or effect the other way; inactive means no such curve, though single readings can be large or run the other way.
Potency means the concentration at half of the fitted maximal effect.

The assay in a line: Quantitative High-Throughput drug screen in 47 multiple myeloma cell lines against the NCATS MIPE library collection: KMS11_JCRBsus cell viability assay (AID 1919873). Further: nearly all actives have a fitted effect of over 50% in size. The conditions noted are these: KMS11 myeloma viability, CellTiter-Glo ATP luminescence, 48 h; series mostly up to 45.8 µM. Summed up: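 ATP-based luminescence (CellTiter-Glo, 5 min RT incubation) quantified surviving cells following two days' treatment with MIPE 4.0 agents at 37 °C, 5% CO2.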
(ATP-based viability assays read luminescence as a measure of living cells.)
In the case of `COc1cc(N2CCN(C)CC2)ccc1Nc1nc(N)c(C(=O)c2c(Cl)cccc2Cl)s1`, the Potency was 18.7 µM (active).
Next, `CSc1cccc(Nc2ncc3cc(-c4c(Cl)cccc4Cl)c(=O)n(C)c3n2)c1`: 0.187 µM (active).
Next, `CN(C)CCOc1ccc(C(=C(CCCl)c2ccccc2)c2ccccc2)cc1`: “inactive”.
Next, `O[C@@H](COc1cccc2ncccc12)CN1CCN(C2c3ccccc3[C@@H]3[C@H](c4ccccc42)C3(F)F)CC1` (stereo partly drawn): 4.18 µM (active); `COc1cc2nccc(Oc3ccc(NC(=O)Nc4cc(C)on4)c(Cl)c3)c2cc1OC`: 20.9 µM (active).
As for `C[C@H](CCC(=O)O)[C@H]1CC[C@H]2[C@H]3[C@@H](CC[C@]12C)[C@@]1(C)CC[C@@H](O)C[C@H]1C[C@@H]3O`, the Potency result was “inactive”.
In the case of `CO[C@@H]1C(N(C)C(=O)c2ccccc2)C[C@H]2O[C@]1(C)n1c3ccccc3c3c4c(c5c6ccccc6n2c5c31)C(=O)NC4=O` (stereo partly drawn), the Potency was 2.35 µM (active).
The entry for `CCCCCCCCCCCCCCCC(=O)O[C@H]1[C@@H](O)[C@@H](O)[C@@H]([C@H](NC(=O)[C@@H]2C[C@@H](CCC)CN2C)[C@H](C)Cl)O[C@@H]1SC` is “inactive”; for `NC(N)=Nc1nc(CSCCC(N)=NS(N)(=O)=O)cs1` it is “inactive”.
Next, `CCCC1OC2C[C@@H]3[C@H]4CCC5=CC(=O)C=C[C@]5(C)[C@H]4C(O)C[C@]3(C)[C@]2(C(=O)CO)O1` (stereo partly drawn): 0.0015 µM (active).
Next, `C[C@@H]1[C@H](C)CC[C@]2(C(=O)O)CC[C@]3(C)C(=CC[C@@H]4[C@@]5(C)CC[C@H](O)C(C)(C)[C@H]5CC[C@]43C)[C@@H]12`: “inactive”; `NC(=O)c1nnn(Cc2cc(Cl)c(C(=O)c3ccc(Cl)cc3)c(Cl)c2)c1N`: 16.6 µM (active); `CCC(=O)OCC(=O)[C@@]1(OC(=O)CC)[C@@H](C)C[C@@H]2[C@H]3CCC4=CC(=O)C=C[C@]4(C)[C@@]3(F)[C@@H](O)C[C@@]21C`: 0.0526 µM (active).
Consider `Cn1cnc(-c2cc3nccc(Oc4ccc(NC(=S)NC(=O)Cc5ccccc5)cc4F)c3s2)c1`, for which the Potency is 20.9 µM (active).
The figure for `COc1nccc(-c2c(-c3ccc(F)cc3)ncn2C2CCC(O)CC2)n1` (stereo not drawn) is 4.18 µM (active).
Next, `CCCCCCCCCCCCCC(=O)N[C@H](CO)[C@H](O)c1ccc([N+](=O)[O-])cc1`: 23.5 µM (active); `COc1c(C)cnc(Cn2cnc3c(Cl)nc(N)nc32)c1C`: 0.0662 µM (active).
Next, `CNC(=O)c1cc(Oc2ccc(NC(=O)Nc3ccc(Cl)c(C(F)(F)F)c3)c(F)c2)ccn1`: 14.8 µM (active); `CON(C)C(=O)N1N=C(c2cc(F)ccc2F)S[C@]1(CCCN)c1ccccc1`: “inactive”.
Consider `c1ccc(-c2oc3ncnc(NC[C@@H]4CCCO4)c3c2-c2ccccc2)cc1`, for which the Potency is 16.6 µM (active).
The figure for `CC(C)N(CCCNC(=O)Nc1ccc(C(C)(C)C)cc1)C[C@H]1O[C@@H](n2cc(Br)c3c(N)ncnc32)[C@H](O)[C@H]1O` is 18.7 µM (active).
Next, `Cc1cc2c(cc1C1(c3ccc(C(=O)O)cn3)CC1)C(C)(C)CCC2(C)C`: “inactive”; `N#CC(=C1Nc2ccccc2S1)c1ccnc(OCc2ccc(CN3CCOCC3)cc2)n1`: 1.05 µM (active).
The figure for `COc1ccc2c(c1)c(C1=C(c3c[nH]c4ccccc34)C(=O)NC1=O)cn2CCCN(C)C` is 23.5 µM (active); for `CC(C)(C)c1[nH]cnc1C=c1[nH]c(=O)c(=Cc2ccccc2)[nH]c1=O` it is “inactive”; for `CCC[C@H](Nc1nc(-c2ccc(NC(=O)NCC)c(OC)c2)ncc1C)c1cccnc1` it is 0.0012 µM (active).
For the compound `C=C1c2cccc(O)c2C(O)=C2C(=O)[C@@]3(O)C(O)=C(C(N)=O)C(=O)[C@@H](N(C)C)[C@@H]3[C@@H](O)[C@H]12`, the Potency entry is “inactive”.
Next, `CC(C)C[C@@H](N)[C@H](O)C(=O)N[C@H](C(=O)N[C@H](C(=O)N[C@@H](CC(=O)O)C(=O)O)C(C)C)C(C)C`: “inactive”; `CC1=C[C@@H]2[C@@H]([C@@H](O)C[C@@]3(C)[C@H]2C[C@@H](C)[C@]3(O)C(=O)CO)[C@@]2(C)Cc3cnn(-c4ccccc4)c3C=C12`: 0.0059 µM (active); `O=C(O)c1nc(=O)[nH]c(=O)[nH]1`: 11.5 µM (active).
The entry for `Cc1ccc(C(=O)N(CCCN)[C@@H](c2nc3cc(Cl)ccc3c(=O)n2Cc2ccccc2)C(C)C)cc1` is “inactive”.
As for `CC(C)c1c(C(=O)Nc2ccccc2)c(-c2ccccc2)c(-c2ccc(F)cc2)n1CC[C@H](O)C[C@@H](O)CC(=O)O`, the Potency was 10.5 µM (active).
Consider `C[C@@H](O)[C@H]1C(=O)N2C(C(=O)OCOC(=O)C(C)(C)C)=C(SC3CN(C4=NCCS4)C3)[C@H](C)[C@H]12`, for which the Potency entry is “inactive”.
For the compound `COc1ccc(CCC(=O)Nc2nc3ccc(Cl)cc3s2)cc1OC`, the Potency was 11.8 µM (active).
Regarding `Cc1ccc(S(=O)(=O)Nc2nc3ccccc3nc2Nc2ccc3nsnc3c2)cc1`, the Potency was 11.5 µM (active).
`CC(C)n1c(C=C[C@H](O)C[C@H](O)CC(=O)O)c(-c2ccc(F)cc2)c2ccccc21`: the Potency was 8.33 µM (active).
The figure for `CC[C@H](C=C[C@@H](C)[C@H]1CC[C@H]2[C@@H]3CC=C4C[C@@H](O)CC[C@]4(C)[C@@H]3CC[C@]12C)C(C)C` is 5.12 µM (active).
`CN(C)CCCNC(=O)c1ccc(-c2cc(O)c3ncccc3c2)cc1`: the Potency was 23.5 µM (active).
